Compound activity from PubChem BioAssay.
MazF activator = activators of E. coli MazEF toxin-antitoxin RNase. P0AE70. FAM/BHQ RNA-DNA oligo cleavage fluorescence, 5 h. activation, % at 20 µM. 350,000 tested, 0.32% active. AID 504720; in the data active = activation above about 50%
Target sequence (P0AE70 whole entry, looked up): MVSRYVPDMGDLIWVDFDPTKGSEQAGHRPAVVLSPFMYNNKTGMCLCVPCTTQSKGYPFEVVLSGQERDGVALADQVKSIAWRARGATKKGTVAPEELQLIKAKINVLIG
DUSP3 inh = blocks human VHR1 dual specificity phosphatase. P51452. recombinant VHR phosphatase, pNPP absorbance. inhibition, % at 13.3 µM. 290,000 tested, 0.52% active. AID 1654; in the data active = inhibition above about 50%
Target sequence (P51452 whole entry, looked up): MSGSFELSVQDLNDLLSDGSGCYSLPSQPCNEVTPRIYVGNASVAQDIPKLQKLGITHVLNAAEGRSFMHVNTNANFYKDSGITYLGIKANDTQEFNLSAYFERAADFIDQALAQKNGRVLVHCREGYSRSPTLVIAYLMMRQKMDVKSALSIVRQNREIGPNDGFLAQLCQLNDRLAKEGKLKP
BoNT-A LC inh2 = BoNT A light chain protease inhibition; multiplex microsphere protease substrate cleavage, flow cytometry; inhibition, % at 10 µM; 360,000 tested, 0.17% active; AID 588499; note: plate controls were buffer without enzyme for full effect and enzyme alone for no effect
Autofluor counter = flagged as autofluorescent in microsphere protease counterscreen; compound autofluorescence counterscreen, microsphere flow cytometry; active compounds read high; fluorescence intensity (concentration not given with the values); 360,000 tested, 3.1% active; AID 624483; in the data active = fluorescence intensity above about 16000; inconclusive = no clear call, values can overlap the other calls
BoNT F protease = inhibitors of Botulinum neurotoxin F light chain protease; 360,000 tested, 0.22% active; inhibition, % at 10 µM; Multiplex microsphere protease cleavage assay, flow cytometry; AID 588497; in the data active = inhibition above about 35%, passing the limit was not always enough; inconclusive = no clear call, values can overlap the other calls; note: plate controls were buffer without enzyme for full effect and enzyme alone for no effect
Anthrax LF inh2 = anthrax lethal factor protease inhibition; multiplex microsphere protease cleavage assay, LF; AID 588501; inhibition, % at 10 µM; P15917; 360,000 tested, 0.12% active; note: plate controls were buffer without enzyme for full effect and enzyme alone for no effect
Active calls of the source: *; ? = inconclusive; / = no result given. In the library only some 4.1% were active in any assay of this set; here they are far more common. Cut-off read from the data, not from the text of the source, unless noted: active = inhibition above about 30%; inconclusive = no clear call, values can overlap the other calls; inactive = below that.

SMILES | MazF activator | DUSP3 inh | BoNT-A LC inh2 | Autofluor counter | BoNT F protease | Anthrax LF inh2
CN(C)CCNc1ncnc2c1ncn2[C@H]1CN(Cc2ccc(Cl)cc2)C[C@@H](CO)O1 | / | / | 0 | 3482 | -1 | -2
O=C(NCC1CCCO1)c1ccc(CS(=O)(=O)c2ccc(Cl)cc2)o1 (stereo not drawn) | -5 | 19 | 1 | 22230* | -1 | -9
CCS(=O)(=O)N1CCN=C1SCc1ccc(F)cc1 | 5 | 12 | 0 | 6041 | 0 | -1
C=CCn1c(SCC(=O)N2CCCC2)nc2scc(-c3cccs3)c2c1=O | 3 | -1 | -5 | 21895* | -5 | -1
O=C(COc1ccccc1)N=C1SC2CS(=O)(=O)CC2N1c1ccc(F)cc1F (stereo not drawn) | 1 | 13 | -2 | 5722 | 4 | -3
CCN1CNC(=S)N(c2cc(C)ccc2C)C1 | 3 | 13 | ? | 21089* | -4 | -6
CNc1ccc(Br)cc(C(=O)/C=C/c2cccc(OC)c2)c1=O | 3 | 22 | 16 | 17911* | 10 | 19
Cc1ccc(C(C(=O)NC2CCCC2)N(C(=O)CNC(=O)c2ccco2)c2ccccc2)o1 (stereo not drawn) | 2 | 20 | 2 | 4893 | 4 | -1
Nc1[nH]ncc1-c1ccc(Cl)cc1 | -3 | 8 | -1 | 4614 | -4 | -4
Clc1ccc(Oc2cnc3ccccc3n2)cc1 | -9 | 27 | -2 | 24944* | -4 | -3
O=C(NCC1CCN(Cc2ccccc2)CC1)[C@H]1O[C@@H](n2ccc(=O)[nH]c2=O)[C@H](O)[C@@H]1O | / | / | 0 | 5055 | -6 | -9
CC1(C(=O)NS(=O)(=O)c2cccc(C#N)c2)CCN1C(=O)Cc1ccccc1Cl (stereo not drawn) | / | / | 0 | 3893 | 0 | 0
CCCCc1nnc(NC(=O)C(C)Sc2nc(N)cc(=O)[nH]2)s1 (stereo not drawn) | -2 | -9 | 5 | 21210* | 6 | 4
Cc1noc(C)c1CSc1ccc(Br)cc1 | -7 | 17 | 1 | 10395 | -4 | -4
Cc1cc(NC(=O)CSc2nnc3ccccn23)no1 | 2 | 31 | -5 | 17051* | 15 | -4
CCC1(C)Cc2ccccc2-c2nc3n(c(=O)c21)CCCCC3 (stereo not drawn) | -11 | 2 | -1 | 21213* | -2 | -4
COc1ccccc1CC(=O)Nc1ccccc1C(=O)O | -1 | 18 | 0 | 10896 | 7 | 1
COC(=O)c1ccc(OCC(=O)Nc2nn(-c3ccccc3)nc2C(N)=O)cc1 | -36 | 10 | ? | 22226* | -4 | 0
CCCCn1c(N)c(N(CCOC)C(=O)COC(=O)COc2ccc(CC)cc2)c(=O)[nH]c1=O | 5 | / | -5 | ? | 11 | -2
O=C1NC(=O)[C@]2(Cc3ccccc3N3CCN(c4ccccc4)CC32)C(=O)N1Cc1ccccc1 (stereo partly drawn) | 3 | 18 | 2 | 4621 | 6 | 1
Cn1nc(C(=O)OCC(=O)Nc2ccccc2OC(F)F)c2ccccc2c1=O | -1 | / | 4 | 4713 | 8 | 3
CSc1ccc(CNC(=O)C2(C)CCCN(C(C)=O)C2)cc1 (stereo not drawn) | / | / | -7 | 4609 | -62 | -35
CC1CCCC(C(=O)O)N1C(=O)CCSC(=O)c1ccccc1 (stereo not drawn) | 0 | 22 | 2 | 22094* | 3 | -3
CC(=O)Nc1ccc(NC(=O)c2cc(C)nn2-c2ccccc2)cc1 | -3 | 3 | ? | 22454* | -3 | 0
CC(=O)Nc1cccc(NC(=O)CSc2nnc3ccccn23)c1 | 1 | / | 0 | 3630 | 1 | -11
SMILES | MazF activator | DUSP3 inh | BoNT-A LC inh2 | Autofluor counter | BoNT F protease | Anthrax LF inh2
Cc1ccccc1NC(=O)C1CC(Cl)=CCC1C(=O)O (stereo not drawn) | 3 | 10 | 2 | 21780* | -1 | -9
CCSc1ncc(Cl)c(C(=O)Nc2ccccc2C)n1 | -6 | 24 | 0 | 4089 | 6 | 8
CC1(C)Cc2c(c(N3CCOCC3)nc3sc4c(NCc5ccccc5)nnnc4c23)CS1 | -33 | 0 | -1 | 23609* | 0 | -2
CSc1nc(N)nc(SCC(=O)C23CC4CC(CC(C4)C2)C3)c1C#N | -6 | 0 | -1 | 19688* | -3 | -4
COCCNC(=O)C1(C)CCN(Cc2noc(-c3c(C)noc3C)n2)C1 (stereo not drawn) | / | / | 0 | 3362 | 6 | 3
O=C(CCCn1c(=O)oc2ccccc21)NNC(=O)COc1ccc(F)cc1 | -7 | / | 3 | 5070 | 9 | -4
CCOC(=O)/C(C#N)=C\c1cn(C)c2ccccc12 | 3 | 1 | 0 | 4304 | -1 | -9
Oc1cccc2oc(=S)[nH]c12 | -3 | / | 0 | 3826 | 4 | -4
Cc1cccc(C(=O)N(Cc2nc3ccccc3c(=O)[nH]2)C2CCCCC2)c1 | 4 | 52* | -1 | 3834 | 0 | 4
COc1ccccc1NC(=O)c1cc(S(=O)(=O)N2CCC3(CC2)OCCO3)ccc1F | -4 | 26 | 0 | 20818* | 1 | 0
Cc1[nH]c2ccccc2c1C(=O)COC(=O)Cn1c(C(F)(F)F)nc2ccccc21 | 16 | 1 | 0 | 2691 | -4 | -1
COc1ccc(N2CCN(c3oc(COc4ccccc4Cl)nc3C#N)CC2)cc1 | -4 | -10 | ? | 19893* | -1 | -10
N#C/C(=C/c1ccc(-c2ccccc2)o1)c1nc(-c2cccs2)cs1 | -24 | 49 | 48* | 15612 | 30 | 34*
CCCCNC(=O)C1(C)CCCCN1Cc1ccccc1-c1ccccc1 (stereo not drawn) | / | / | 0 | 3822 | 3 | 0
Cc1sc2nc(SCC(=O)NCCOCCO)n(C)c(=O)c2c1C | 8 | 15 | 3 | 21931* | 3 | -3
O=C(c1ccco1)N1CCCSC1=Nc1ccccc1 | 3 | -3 | -1 | 21959* | -3 | -2
CCN1C(=O)CC(N2CCN(c3ccc(C(=O)c4ccncc4)cc3)CC2)C1=O (stereo not drawn) | -2 | 19 | ? | 20385* | -2 | -3
CC1CCCCN1CCNS(=O)(=O)c1ccc2c(c1)oc(=O)n2C (stereo not drawn) | -1 | 12 | ? | 22199* | -6 | -3
Cc1ccccc1NC(=O)c1cccc(NC(=O)c2ccccc2C(=O)O)c1 | 3 | / | / | / | / | /
O=C1C=C(N(CCO)CCO)C2(CCCCC2)O1 | 10 | -10 | ? | 22987* | -7 | -8
Cc1ccccc1OC(=O)C1C(c2ccccc2)C(C(=O)O)C1c1ccccc1 (stereo not drawn) | 3 | -24 | 6 | 20251* | 12 | 3
